Among the data in PubChem BioAssay AID1259415 (National Center for Advancing Translational Sciences (NCATS), 2018) are activity change, negative = inhibition values, retold here.

The campaign covered roughly 410,000 compounds. About 18,000 (4.4%) were called active. Not shown: some 7% with an inconclusive outcome. The sample holds actives, similar compounds and a random draw of the others, so the mix is not that of the screen. A number with no mark means an inactive call. Rule as the data show it: active = activity change below about -60%; inconclusive = no clear call, values can overlap the other calls; inactive = above about -39%.
% is scaled to controls: 0 for no effect and ±100 for the full control effect.

The nature of the test: qHTS Assay for inhibitors of the human cytomegalovirus (HCMV). The settings on record: HFF cells, HCMV-luciferase reporter, 72 h; at 57.5 µM; active compounds read low. Put shortly:
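Cell-based, HFFs, 1000 cells/well, 16 h 37C; cpds in DMSO + HCMV-luc, MOI 1 PFU/cell; 72 h 37C; OneGlo luminescence after 5 min RT; norm. to buffer vs Salinomycin 10uM.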
Consider `CCCCC(=O)NNC(=S)NC(=O)C(c1ccccc1)c1ccccc1`, for which the activity change, negative = inhibition is -31.6%. Turning to `CCOC(=O)c1cccc(NS(=O)(=O)c2cc(-c3cnc(C)o3)ccc2OC)c1`, the activity change, negative = inhibition was -8.81%. Next, `CC[C@H](C)[C@H]1CNC(=O)C(=O)N1CC1CCN(CCc2ccc(OC)c(OC)c2)CC1`: 15.6%; `CC(C)(C)C1CCC(C(=O)Nc2cccnc2)CC1` (stereo not given): -93.5% (active); `COc1ccc(-c2cnn(C(C)(C)C(=O)Nc3ccccn3)c2)cc1OC`: 25%. Next, `CCOC(=O)c1ccc(NC(=O)Cn2c(=O)n(-c3ccc(C)cc3)c(=O)c3c2cnn3C)cc1`: 2.83%; `COc1ccc(S(=O)(=O)N[C@H]2CC[C@@]34CCCN3C(=O)CCC[C@H]4[C@H]2Cc2ccccc2)cc1`: -13.9%; `CCOC(=O)c1cccn1C1C(=O)N(Cc2ccc(OC)cc2)c2c(F)cccc21` (stereo not given): -32%.

Regarding `CC(C)c1ccc(NC(=O)Cn2c3ncccc3c(=O)n2-c2ccccc2)cc1`, the activity change, negative = inhibition is 8.47%.

As for `CCC(=O)c1ccc(OCC(O)CN2CCN(c3cccc(C(F)(F)F)c3)CC2)cc1` (stereo not given), the activity change, negative = inhibition was -2.36%. For the compound `CC(=O)Nc1c(-c2ccc(C)cc2)nc2ccc(Cl)cn12`, the activity change, negative = inhibition was 7.31%.

Turning to `COc1ccc(/C=C/c2noc(-c3ccccc3O)n2)cc1OC`, the activity change, negative = inhibition is 63.9%. Regarding `COC(=O)c1ccccc1NC(=O)c1cc(-c2ccccc2O)no1`, the activity change, negative = inhibition was -14.2%. Next, `COc1cc(C(=O)N(Cc2ccc(C(C)C)cc2)C2CCS(=O)(=O)C2)cc(OC)c1OC` (stereo not given): 11.7%; `CN1CCN(Cc2c(O)ccc3c2oc(=O)c2ccccc23)CC1`: -78.7% (active); `CNc1nc2cnc(-c3ccsc3)cc2n1Cc1ccccc1`: 12.4%. Next, `C/C(=C/c1ccccc1)C(=O)N1CCN(c2ccccc2)CC1`: -16.3%; `O=[N+]([O-])c1ccc(C=Nc2ccc(Cl)cc2Cl)s1`: -103% (active). The value for `COc1ccccc1N1CCN(c2ccc(=O)n(CC(=O)NCc3ccc(OC(C)C)cc3)n2)CC1` was 13.7%; that for `Cc1cc(=O)oc2cc(OC(C)C(=O)Nc3ccc(N4CCOCC4)cc3)ccc12` (stereo not given) was 5.98%.

As for `Cc1cc(C)cc(NS(=O)(=O)c2ccc(-c3cc(C)no3)s2)c1`, the activity change, negative = inhibition is 0%.

As to `CCc1ccc(CNC(=O)c2ccc(CS(=O)c3ccc(Br)cc3)o2)cc1` (stereo not given), the activity change, negative = inhibition is 10.6%. Next, `CCCNC(=O)C1(C)CCCN(Cc2c(C)nn(-c3ccccc3)c2C)C1` (stereo not given): -77% (active). Consider `O=C(CN1CCSc2ccccc21)N1CCN(c2ccccc2)CC1`, for which the activity change, negative = inhibition was -1.62%. The value for `Cc1cc(C)cc(NC(=S)NCCc2c[nH]c3ccccc23)c1` was -73.6% (active); that for `Cc1ncoc1C(=O)NCCC(c1ccccc1)c1ccccc1` was -6.8%; that for `COc1ccccc1N(CC(=O)Nc1c(C)n(C)n(-c2ccccc2)c1=O)S(=O)(=O)c1ccccc1` was -32%. Consider `O=c1[nH]c2cc(Br)ccc2n2cccc12`, for which the activity change, negative = inhibition is -16.7%.

With `COc1ccc(NC(=O)c2cc3cc(C)ccc3n2C)cc1`, the activity change, negative = inhibition is 5.58%.

Regarding `Cc1ccc(C)c(N2CCN(C(=O)Cc3c(C(=O)O)c(C)cn3C)CC2)c1`, the activity change, negative = inhibition was 7.89%. The value for `COC(=O)c1c(NC(=O)C(C)Oc2ccc(Cl)c(C)c2)sc(C)c1C` (stereo not given) was 24.4%; that for `COc1ccc(-c2cc(=O)oc3cc(OCC(=O)N(C)C4CCS(=O)(=O)C4)ccc23)cc1` (stereo not given) was 4.48%; that for `O=C(C[C@H]1CC[C@H]2[C@@H](COC[C@H](O)CN2C(=O)c2ccccn2)O1)N1CCN(c2ccccc2)CC1` was -65.2% (active). The value for `Cc1ccccc1C(=O)Nc1cc(C)c(O)c(-c2nc3ccccc3o2)c1` was -13.9%. For `CCOc1ccc(CNCCSc2nnnn2C)cc1`, the activity change, negative = inhibition was -12.8%. Take `COc1ccc(/C=C/C(=O)Nc2c(C)nn(C)c2C)cc1COc1ccc(Br)cc1`: the activity change, negative = inhibition is -35.2%. The value for `Cc1ccc(C)c(N2CCN(CCCNC(=O)Nc3ccc(Cl)cc3)CC2)c1` was -76.9% (active); that for `COc1ccccc1N1CCN(c2ncnc3onc(-c4cccc(Cl)c4)c23)CC1` was 10.1%.

As to `Cc1ccc(NC(=S)N(CCCN2CCCC2)Cc2cccn2Cc2ccc(Cl)cc2)cc1`, the activity change, negative = inhibition was -72% (active). Consider `COc1cccc(C(=O)NCc2ccc3c(c2)CCN3C(=O)c2ccncc2)c1`, for which the activity change, negative = inhibition was 8.47%. Turning to `CCn1c(=O)c2cc(C(=O)Nc3cccc(C(C)=O)c3)sc2c2ccccc21`, the activity change, negative = inhibition is 8.05%.

Regarding `CSc1ccc(CCNC(=O)c2ccc3c(c2)nc2n3CCOC2)cc1`, the activity change, negative = inhibition was 11.7%. Next, `Cc1ccccc1N1CCN(C(=O)c2cccnc2)CC1`: -6.56%; `COc1cc(OC)cc(-c2nc3ccccc3c(=O)n2NC(=O)c2cccnc2Cl)c1`: -24.5%. Next, `CC1C(=O)N(Cc2ccccc2)c2ccccc2N1C(=O)c1ccccc1` (stereo not given): -73.6% (active); `COc1ccc(CCNS(=O)(=O)c2cc(-c3cc(C)no3)ccc2C)cc1OC`: 0%; `CCOc1ccc(OCc2ccc(C(=O)N(C)c3ccccc3)o2)cc1`: 41.3%. Next, `CCC(=O)Nc1ccc2nc(SCC(=O)N3CCc4ccccc43)sc2c1`: 29.6%; `CCN(CCCNC(=O)c1ccc(Sc2ccc(C)cc2)c(NC(C)=O)c1)c1cccc(C)c1`: -13.8%; `CC(C)(C(=O)Nc1ccccc1)n1cc(NC(=O)c2cc(F)cc(F)c2)cn1`: 9.36%. For the compound `COc1ccc(CNC(=O)c2ccc3c(O)c(S(=O)(=O)c4ccccc4)c(=O)[nH]c3c2)cc1`, the activity change, negative = inhibition is 6.38%. Next, `CCOc1ccccc1NC(=O)c1ccc2c(c1)CCN2S(=O)(=O)c1ccc(C)cc1`: 18.6%. The value for `CC(=O)Nc1ccc(C(=O)OCC(=O)Nc2ccc([N+](=O)[O-])cc2C(F)(F)F)cc1` was -34.7%; that for `N#CC1=C(SCc2ccc(C#N)cc2)N=C(N)C(c2nc(-c3ccccc3)cs2)C12CCCCC2` (stereo not given) was -98.4% (active). The value for `CC(=O)N1CCSc2ccc(S(=O)(=O)N3CCC(C)CC3)cc21` was -33.3%; that for `COc1ccc(S(=O)(=O)N2CCN(CC(=O)N3CCOCC3)CC2)cc1OC` was 4.11%. Consider `Cc1ccc(-c2nnn(CC(=O)N(Cc3ccco3)C(C(=O)NC(C)(C)C)c3ccncc3)n2)o1` (stereo not given), for which the activity change, negative = inhibition is 9.51%. The value for `COc1ccccc1CN1CCC(CNC(=O)c2cnn(-c3ccccc3Cl)c2C2CCN(C(=O)OC(C)(C)C)CC2)CC1` was -7.53%; that for `NC(=O)C1CCN(C(=O)COc2cccc3cccnc23)CC1` was -88.1% (active). The value for `CCc1nccn1S(=O)(=O)c1cc(Br)ccc1Br` was 3.85%.

As to `CC[C@]1(O)CC2CN(CCc3c([nH]c4ccccc34)[C@@](C(=O)OC)(c3cc4c(cc3OC)N(C=O)[C@H]3[C@@](O)(C(=O)OC)[C@H](OC(C)=O)[C@]5(CC)C=CCN6CC[C@]43[C@@H]65)C2)C1` (stereo not given in full), the activity change, negative = inhibition is -100% (active). The value for `COc1ccc(NC(=O)CSc2nc3ccccc3[nH]2)cc1` was 2.79%. Consider `CCOc1ccc(N2C(=O)CN(c3cccc4ccccc34)C2=S)cc1`, for which the activity change, negative = inhibition is 28.1%. The value for `COc1ccc(-c2ccc(=O)n(CC(=O)Nc3ccc(Br)cc3F)n2)cc1` was -10.5%; that for `C=CC[n+]1c(-c2ccc(C)cc2)csc1NNC(=O)Nc1ccccc1` was -69.2% (active). Next, `CCCS(=O)(=O)c1c(Nc2ccccc2C)sc(C(=O)c2ccccc2)c1N`: 16.8%; `Cc1cccc(C(=O)N2c3nc(-c4ccco4)nn3C3(CCCCC3)[C@@H]3CCCC[C@@H]32)c1`: -17.9%; `O=C(CN1C(=O)CCn2nc(-c3ccccc3)cc21)NCc1ccccc1`: 6.04%. Next, `Cc1cc(C)n(CC(=O)Nc2ccc([N+](=O)[O-])cc2)n1`: -4.15%.

With `Cc1ccccc1CNC(=O)Cn1c(C)c2cnn(-c3ccccc3)c(=O)c2c1C`, the activity change, negative = inhibition was -13%.

With `Cc1ccc2[nH]c(=O)c(CC=C(Cl)Cl)c(C)c2c1`, the activity change, negative = inhibition is -11.6%. With `CCc1ccc(N(CC)C(=O)CCn2cnc3onc(-c4ccc(F)cc4)c3c2=O)cc1`, the activity change, negative = inhibition was 4.29%. Next, `O=[N+]([O-])c1ccc(Oc2ccc(F)cc2Br)c2ccncc12`: -78.1% (active); `NN=C(NN=Cc1ccccc1)c1ccccc1`: 49.5%; `CC(C)Sc1oc(-c2cccs2)nc1S(=O)(=O)c1ccc(Cl)cc1`: 0.0343%. Consider `Cc1ccccc1-c1nc2cc(NC(=O)c3cccc(OCCC(C)C)c3)ccc2o1`, for which the activity change, negative = inhibition was -15.9%. The value for `COC(=O)c1c(C)oc(C)c1S(=O)(=O)NCc1ccc(Cl)cc1` was -3.12%. Next, `CCC(=O)Nc1cccc(NC(=O)CSc2nnc(-c3ccc(NS(C)(=O)=O)cc3)n2C)c1`: -2.35%; `O=C1/C(=C/c2ccc(F)cc2)SC(=S)N1CCCC(=O)N1CCCCC1CCO` (stereo not given): -100% (active); `COc1ccc(OC)c(NC(=O)CSC2=Nc3ccccc3C3=NC(CC(=O)NCc4ccc(F)cc4)C(=O)N23)c1` (stereo not given): -67.3% (active).

Consider `CCOC(=O)c1ccc(-c2ccc(/C=C(\C#N)C(=O)Nc3ccc(OCC)cc3)o2)cc1`, for which the activity change, negative = inhibition was 4.93%. The value for `CC(/C=C/c1ccco1)=N/NC(=O)C1COc2ccccc2O1` (stereo not given) was 27.4%; that for `CC(C)c1ccc(NC(=O)Cn2nnc(C(=O)NCCc3ccccc3)c2N)cc1` was 7.46%; that for `COc1ccc(S[C@]2(c3nc(C)no3)CC(=O)N(C(=O)C3CC3)[C@@H]2c2ccc(OC)cc2)cc1` was -16.8%. The value for `O=C(NCc1nnc(SCC(=O)N2CCC(Cc3ccccc3)CC2)o1)c1ccco1` was -25.7%.

Consider `O=C(Nc1cccc(C(F)(F)F)c1)c1ccc(N2CCNCC2)c([N+](=O)[O-])c1`, for which the activity change, negative = inhibition was -65.3% (active). The value for `CCOC(=O)CNC(=O)/C=C/c1c(Cl)cccc1Cl` was -12.3%; that for `CN1CCN(Cc2nc3c(c(=O)n(C)c(=O)n3C)n2Cc2cccc3ccccc23)CC1` was -10.2%.

As to `CC(=O)c1ccc(NC(=O)C2CCN(S(=O)(=O)c3c(C)noc3/C=C/c3ccc(C)cc3)CC2)cc1`, the activity change, negative = inhibition was 8.22%. The value for `CCOC1=C2[C@@H](CN(S(=O)(=O)c3ccc(C)cc3)[C@H]2c2ccccc2F)[C@H]2C(=O)N(Cc3ccccc3)C(=O)[C@H]2C1` was -19.7%.
